Sampled rows, rich in hits. Any-hit rate of the full collection: about 1.8%.
Tb PFK inh: blocks T. brucei phosphofructokinase; O15648; T. brucei PFK, ADP-Glo luminescence; Potency, µM (titrated, usually from 57.5 µM), inactives show at the top dose activity, negative = inhibition, hits mostly inhibitors; 330,000 compounds, 0.17% hits; AID 485367;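 further: 0% = uninhibited 1x PFK enzyme wells and -100% = no-enzyme wells; nearly all actives have a fitted effect of over 60% in size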
Target sequence (O15648 whole entry, looked up): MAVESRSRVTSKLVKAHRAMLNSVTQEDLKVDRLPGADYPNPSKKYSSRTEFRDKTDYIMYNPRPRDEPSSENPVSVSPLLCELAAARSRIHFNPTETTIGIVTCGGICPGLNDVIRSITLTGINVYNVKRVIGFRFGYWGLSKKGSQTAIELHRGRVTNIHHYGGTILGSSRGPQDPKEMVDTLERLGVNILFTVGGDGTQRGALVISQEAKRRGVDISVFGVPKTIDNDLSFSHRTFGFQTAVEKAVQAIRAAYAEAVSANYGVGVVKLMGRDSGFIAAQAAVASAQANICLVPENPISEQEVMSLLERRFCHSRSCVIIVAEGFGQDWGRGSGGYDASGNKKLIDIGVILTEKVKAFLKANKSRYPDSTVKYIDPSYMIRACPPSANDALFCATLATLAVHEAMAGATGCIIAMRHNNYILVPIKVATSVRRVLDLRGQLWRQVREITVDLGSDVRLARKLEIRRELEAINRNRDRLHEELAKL
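Activity is normalized to no-enzyme wells (full inhibition) and 1.25 nM enzyme wells (no inhibition). Reaction: 0.5 mM F6P, 0.1 mM ATP, 45 min RT, ADP-Glo luminescence; concentration-response curves fitted and classed by quality.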
GLP1R cytotox: cytotoxic in the GLP-1 receptor inverse agonist counter-screen. HEK293 cAMP-luciferase reporter cells, luminescence, 24 h. Potency, µM (highest dose often 38.3 µM), inactives show at the highest dose activity change, negative = inhibition, actives largely listed as inhibitors. 410,000 compounds, 0.13% hits. AID 624418;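 further: loss of luciferase light is scored as toxicity; on the % scale 0 is the no-effect control and ±100 the full control effect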
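Here, cytotoxicity is scored as loss of luminescence. The MLSMR collection was tested on cells seeded in medium containing 10% Nu serum, with a 24 hr compound exposure preceded by 12 hours of culture.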
PGK inhibitor: blocks T. brucei phosphoglycerate kinase. Potency, µM (series often up to 57.5 µM), without a hit: at the highest dose activity change, negative = inhibition, hits mostly inhibitors. 380,000 compounds, 0.043% hits. PGK/GAPDH coupled, Kinase-Glo luminescence, 60 min; further: on the % scale 0 is the no-effect control and ±100 the full control effect; nearly all actives have a fitted effect of over 60% in size
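Recombinant glycosomal PGK reaction used 1,3-bisphosphoglycerate generated in-well by GAPDH (100nM final) in 100mM TEA pH 7.6, 5mM MgCl2, 0.01% Tween-20. After 60 minutes at room temperature, ATP was read by Kinase-Glo Plus luminescence end-point.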
GLP-1R agonist: agonists of human GLP-1 receptor; HEK293 GLP-1R CRE-luciferase, luminescence, 4-6 h; cells express a hypersensitive GLP-1R form; P43220; 380,000 compounds, 0.007% hits; Potency, µM (doses to about 45.6 µM), inactives show at the top dose activation, actives largely listed as activators; further: % of control where 0% means no effect
GLP1R inv ag: inverse agonists of human GLP-1 receptor. P43220. HEK293 GLP-1R CRE-luciferase, luminescence, 24 h; GLP-1R form is constitutively active. Potency, µM (series often up to 38.3 µM), for the others: top-dose activity change, negative = inhibition, actives largely listed as inhibitors. 410,000 compounds, 1.6% hits. AID 624417; further: on the % scale 0 is the no-effect control and ±100 the full control effect; nearly all actives have a fitted effect of over 55% in size
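Assay principle: reduced luminescence from a cAMP-responsive reporter in HEK293 cells co-expressing a constitutively active GLP-1R. Conditions: 24 hr compound incubation, 37 deg C, 5% CO2.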
Pin1 inhibitor: blocks the human prolyl isomerase Pin1. Pin1 FP peptide displacement, HiFluor488, 10 min. 390,000 compounds, 0.009% hits. Q13526. Potency, µM (doses to about 115 µM), inactives show at the highest dose activity, negative = inhibition, most hits filed as inhibitors. AID 504891; active means well fitted inhibition curve with a large enough effect in the polarisation, with a control signal flat, not every such curve was filed as active; inconclusive means small, poorly fitted or top-dose-only effect, or effect the other way, or a change in a side signal; inactive means no such curve, though single readings can be large or run the other way; the % refers to the polarisation; further: on the % scale 0 is the no-effect control and ±100 the full control effect
Target sequence (Q13526 whole entry, looked up): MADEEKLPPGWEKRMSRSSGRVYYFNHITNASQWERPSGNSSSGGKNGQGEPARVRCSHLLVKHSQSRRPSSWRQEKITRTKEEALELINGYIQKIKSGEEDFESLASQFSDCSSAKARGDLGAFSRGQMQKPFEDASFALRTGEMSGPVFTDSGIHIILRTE
Starred values were filed as active, the others as inactive; i = inactive; u = inconclusive; x = no result shown; ! = not active in a repeat. Unless noted, the call rests on the fitted dose curve; in most records, active means well fitted curve in the direction sought with a large enough effect; inconclusive means small, poorly fitted or top-dose-only effect, or another doubt; inactive means no such curve, though single readings can be large; an effect the other way counts as inactive or inconclusive. Potency means the concentration at half of the fitted maximal effect.

SMILES	Tb PFK inh	GLP1R cytotox	PGK inhibitor	GLP-1R agonist	GLP1R inv ag	Pin1 inhibitor
O=C(NCc1nnc(SCc2ccc(F)cc2)n1-c1ccc(F)cc1)C12CC3CC(CC(C3)C1)C2	-0.6%	u	-4.4%	1.7%	7.08µM*	2.7%
CCCOc1ccc2cc(-c3ccccn3)c(=O)oc2c1	-15.5%	41.3%	u	-2.8%	2.82µM*	-2.3%
O=C(O)/C=C/c1ccc([N+](=O)[O-])o1	0.5%	-14.0%	15.8µM*	0.7%	6.5%	-22.7%
CCOc1ccc(OCC)c(NC(=O)c2cnc3c(-c4ccccc4)c(C)nn3c2C)c1	x	-4.8%	-2.4%	x	16.3%	50.1%
O=C(OCc1ccccc1)c1ccc(NCc2cc(O)ccc2O)cc1	x	5.01µM*	-13.7%	-5.2%	7.08µM*	-2.8%
COC(=O)c1ccc2nc(-c3cccc(N)c3)cn2c1	1.4%	-4.0%	-5.9%	-5.4%	5.62µM*	3.7%
COc1ccc(O)c(-c2nc3ccccc3c(=O)n2Cc2ccccc2)c1	x	x	x	x	x	1.0%
CCN(CC)CCn1c(=N)n(CC(O)COc2ccccc2C)c2ccccc21 (stereo not given)	x	u	x	x	10µM*	2.0%
CCC(C)NC(=O)c1ccc2c(c1)sc1nc(-c3ccc(OC)cc3)cn12 (stereo not given)	x	-11.6%	0.2%	x	-10.0%	55.4%
CCC1CN(C(=O)Nc2cccc3c2CCCC3)c2cc(C)ccc2O1 (stereo not given)	x	20.8%	-9.0%	x	u	-9.7%
Cc1cc(C)cc(NC(=S)NCC2CCN(C(C)c3ccccc3)C2)c1 (stereo not given)	1.5%	-28.3%	-9.7%	6.9%	10µM*	-6.4%
CC(C)=CCC[C@H](C)C[C@@H]1Cc2[nH][nH]c(=O)c2[C@H](c2ccc(Cl)cc2)O1	x	1.2%	x	5.8%	u	x
O=C1c2cccc3cc([N+](=O)[O-])cc(c23)C(=O)N1CCN1CCCC1	-8.0%	34.2%	0.9%	-13.3%	4.47µM*	u
CCc1nn(CC(=O)NCCCN(CC(C)C)CC(C)C)c(=O)c2cc3sc(C)cc3n12	x	-3.0%	-5.5%	x	-7.0%	6.6%
O=C(c1ccc(OC2CCN(CCc3ccccc3)CC2)cc1)N1CCCC(CCCO)C1 (stereo not given)	1.1%	-14.2%	-7.3%	2.2%	11.2µM*	-14.9%
O=C(Nc1ccccc1)c1ccc2nc(-c3ccco3)c(-c3ccco3)nc2c1	-2.5%	11.7%	-6.7%	-9.2%	0.0%	u
CCc1ccc(C(C)NC(=S)NC2CCCCC2)cc1 (stereo not given)	-1.5%	-25.6%	-0.2%	-3.1%	u	-0.9%
CCOC(=O)c1c(/N=C/N(C)C)sc(/C=N/Nc2ccccc2)c1-c1ccccc1Cl	2.6%	-7.2%	-5.6%	10.2%	3.55µM*	u
CC1(C)Cc2c(cnn2-c2ccccc2)-c2c1c1ccccc1n2CC(O)CBr (stereo not given)	-0.7%	-28.5%	i	-8.1%	7.08µM*	-0.1%
CCC(=O)N1CCc2cc(S(=O)(=O)CCC(=O)NCc3ccccc3Cl)ccc21	x	-8.7%	-3.9%	2.1%	-11.1%	8.0%
COc1cccc(-c2cnc3c(NC=O)cc(-c4ccc(OC)cc4OC)cn23)c1	x	-36.5%	x	u	0.794µM*	x
O=C(c1ccccc1)N1CCN(c2nc(-c3cccs3)nc3ccccc23)CC1	x	x	x	x	x	8.8%
COc1ccc(CNC(=O)/C=C/c2ccc(S(=O)(=O)N3CCOCC3)cc2)cc1	0.5%	4.9%	-2.6%	3.0%	-1.0%	-9.1%
Cn1c(-c2c(N)n(C3CCCC3)c3nc4ccccc4nc23)nc2ccccc21	-0.5%	333.8%	i	-0.1%	3.98µM*	u
COc1ccc(/C=C/C(=O)Nc2ccc3nc4c(c(Nc5ccccc5OC)c3c2)CCCC4)cc1	x	u	-12.6%	x	8.91µM*	38.8%
SMILES	Tb PFK inh	GLP1R cytotox	PGK inhibitor	GLP-1R agonist	GLP1R inv ag	Pin1 inhibitor
CC(C)(C)OC(=O)n1c2ccsc2c2cnn(Cc3ccccc3F)c(=O)c21	x	x	x	x	x	1.1%
CCOC(=O)Cn1c(=O)n(CC2CCCO2)c2nc(-c3ccc(OC)cc3OC)nc(C(N)=O)c21 (stereo not given)	x	-1.8%	1.8%	-0.7%	18.1%	6.6%
Cc1c(Cl)cccc1NS(=O)(=O)c1cc2c(cc1Cl)CCC(=O)N2	x	x	x	x	x	1.5%
COc1cc(NC(=O)C(OC(=O)CNC(=O)c2ccccc2)c2ccccc2)cc(OC)c1 (stereo not given)	x	x	x	x	x	6.0%
CN(CC(=O)NCCc1ccc(F)cc1)Cc1ccc(Br)cc1	3.8%	4.9%	-4.1%	21.4%	10µM*	-0.8%
COC(=O)c1cc(NCc2ccc3c(c2)OCO3)ccc1N1CCOCC1	2.4%	5.5%	i	9.7%	0.6%	-0.5%
CSc1ncc(C(=O)Nc2cc(Cl)ccc2C)c(-c2ccccc2)n1	x	2.0%	-2.2%	x	7.4%	-0.3%
CCSc1ncc(Cl)c(C(=O)N(Cc2ccccc2)c2ccc(OC)cc2)n1	x	-12.5%	x	x	5.62µM*	1.6%
CCN1CCN(C(=S)NC(=O)c2cccs2)CC1	1.1%	u	i	3.3%	-32.1%	-1.1%
CCOc1ccccc1NC(=O)Nc1cc2c(cc1N1CCCCC1)n(CC)c(=O)n2CC	x	0.6%	-9.0%	x	5.1%	-3.3%
CCn1c(=N)n(CC(O)COc2ccccc2)c2ccccc21 (stereo not given)	x	-20.1%	-8.0%	-5.6%	u	4.2%
O=C(NCCc1ccccc1)c1coc(=O)c(Br)c1	-2.0%	5.01µM*	7.4%	-1.9%	u	3.9%
Cc1ccc(NS(=O)(=O)c2ccc3[nH]c(=O)[nH]c3c2)cc1C	x	x	x	x	x	-2.5%
N#CC1=C(N)NC(SCc2ccc(Br)cc2)=C(C#N)C12CCCCC2	-1.0%	-14.2%	-5.0%	1.4%	10µM*	-4.7%
Cc1ccc(Cn2cc(CCC(=O)NC3CCCCC3)c3ccccc32)cc1	x	-14.5%	-8.4%	x	-10.0%	2.3%
